Screening data deposited in PubChem by ICCB-Longwood Screening Facility, Harvard Medical School.
fixLJ activator = activators of Burkholderia fixLJ two-component system; B. multivorans fixK-promoter GFP reporter, 18 h; active compounds read high; z-score (no concentration beside the values); actives 0.3% (n = 29,000); AID 1918990;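 active = replicate mean overnight rise in green fluorescent reporter signal, 3 or more SD over negative controls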
Each line names hits and unclear results; the compound was inactive in the other large screens; ! = not confirmed by another sample. This excerpt belongs to a sample that is enriched for hits.

C[C@H](N)[C@H](O)c1cccc(O)c1	none
Cc1ccc(Cn2c3ccccc3c3cnn(CC(=O)Nc4cc(Cl)ccc4C)c(=O)c32)cc1	none
CC1CCCCN1CCCNC(=O)Cn1ncc2c3ccccc3n(Cc3ccccc3F)c2c1=O (stereo not given)	none
CC(C)C1=NOC(C(=O)NCc2ccc(-c3ncon3)cc2)C1 (stereo not given)	none
COCCNC(=O)CCn1c(=O)c2cc(OC)c(OC)cc2n(CC(=O)Nc2ccccc2OC)c1=O	fixLJ activator 4.6
COCCNC(=O)CCn1c(=O)c2cc(OC)c(OC)cc2n(CC(=O)Nc2ccccc2C)c1=O	none
Cc1nc(CCN(C)C(=O)Cc2cccc(OCCN)c2)no1	none
CCCN(CCC)CCCNC(=O)Cn1ncc2c3ccccc3n(Cc3ccc(F)cc3)c2c1=O	none
COc1ccc2[nH]c(CNC(=O)c3ccc(C(=O)N4CCOCC4)cc3)cc2c1	none
Cc1ccccc1NC(=O)c1sc2nc3c(cc2c1N)CN(Cc1ccccc1)CC3	none
CC(=O)NCCCC(=O)N1CC(O)C(Cc2ccc3ccccc3n2)C1 (stereo not given)	none
O=C(Cn1ncc2c3ccccc3n(Cc3cccc(Cl)c3)c2c1=O)NCCCN1CCCCC1	fixLJ activator 16
O=S(=O)(NC1COCC1Cc1ccncc1)c1ccc(-c2cc(C(F)(F)F)on2)o1 (stereo not given)	none
NC(CO)C(=O)NNCc1ccc(O)c(O)c1O (stereo not given)	fixLJ activator 3.05!
O=C(Cn1ncc2c3ccccc3n(Cc3ccc(Cl)cc3)c2c1=O)NCCCc1ccccc1	none
CC[C@H](NC(C)C)[C@H](O)c1ccc(O)c2[nH]c(=O)ccc12	none
O=C(Cn1ncc2c3ccccc3n(Cc3ccc(Cl)cc3)c2c1=O)N1CCCCCC1	fixLJ activator 6.4
CN(C)c1cccc(C(=O)N2CC3CCC(C2)C3NC(=O)CCc2ccncc2)c1 (stereo not given)	none
Cc1cc(C(=O)N2CCCN(C(=O)c3cccc(C)n3)CC2)c(O)cn1	none
COc1cc(C(C)NC(=O)N2CC(c3ccccn3)C2)cc(OC)c1OC (stereo not given)	none
CCc1nc2ccccc2n1C(CC)C(=O)NCc1cccnc1 (stereo not given)	none
CCCCN(CC)CCCNC(=O)Cn1ncc2c3ccccc3n(Cc3ccc(F)cc3)c2c1=O	none
CC(C)C(=O)Nc1ccc(NC(=O)c2cncc(F)c2)cc1Cl	none
CCOc1ccc2cc(-c3nnc(Nc4ccc(C)cc4)s3)c(=O)oc2c1	none
COc1cc2c(cc1OC)C1(CCN(C(=O)c3cc(C)n(C)n3)CC1)OCC2	none
CN1CC(=O)N2CCN(Cc3nn(C)c4cccc(Cl)c34)CC2C1=O (stereo not given)	none
COc1ccc(CNC(=O)c2cc(Nc3ccc(OC)cc3OC)nc3ccccc23)cc1	none
CCCCN(CCCNC(=O)c1cc(Nc2cccc(SC)c2)nc2ccccc12)Cc1ccccc1	fixLJ activator 3.2
CC(=O)N1CCc2cc(Br)cc(S(=O)(=O)N3CCN(c4cccc(C(F)(F)F)c4)CC3)c21	fixLJ activator 3.3
Cc1ccccc1Cn1c2ccccc2c2cnn(CC(=O)NCc3cccc(Cl)c3)c(=O)c21	none
CCN(CC)CCCNC(=O)Cn1ncc2c3ccccc3n(Cc3ccccc3)c2c1=O	none
CC(c1ccncn1)N(C)C(=O)NC1(c2ccc(Cl)cc2)CC1 (stereo not given)	none
COc1cccc(CC(=O)N2CC(C(=O)O)C(c3ccccc3)C2)c1OC (stereo not given)	none
Cn1nc(CNC(=O)C2CCCCn3nnnc32)c2c(Cl)cccc21 (stereo not given)	fixLJ activator 3.3
CN(Cc1ccccc1)C(=O)Cn1ncc2c3ccccc3n(Cc3cccc(Cl)c3)c2c1=O	fixLJ activator 5.5
CC(C)C(=O)N1CCC(CNC(=O)c2cccn3cnnc23)CC1	none
CCOc1ccccc1C(=O)N1CC(O)C(Cc2ccccn2)C1 (stereo not given)	none
CCc1nccn1CCCNC(=O)CSc1nc(C)cs1	none
CCC(=O)N1CCc2cc(Br)cc(S(=O)(=O)N3CCN(c4ccccc4)CC3)c21	none
CC(=O)NC1CCN(C(=O)c2ccc3nc(-c4ccccc4)cn3c2)C1 (stereo not given)	none
COc1ccc(CN2COc3ccc4c(-c5ccccc5)cc(=O)oc4c3C2)cc1	fixLJ activator 3.7
CN1CCN(C(=O)Cn2ncc3c4ccccc4n(Cc4ccc(F)cc4)c3c2=O)CC1	none
CCOc1ccc(-n2c(=O)c3c(C)c(C)sc3n(CC(=O)c3ccccc3)c2=O)cc1	fixLJ activator 3.2
Cc1cc(C(=O)N2CCC3(CC2)CN(CC(C)c2ccccc2)C(=O)O3)n[nH]1 (stereo not given)	none
O=C(Cn1ncc2c3ccccc3n(Cc3ccccc3F)c2c1=O)N1CCCCC1	none
CCC(NC(C)C)C(O)c1ccc(O)c(O)c1 (stereo not given)	fixLJ activator 8.2
CN1CCc2nc3sc(C(=O)c4ccc(F)cc4)c(N)c3cc2C1	none
O=C(O)c1ccccc1Nc1cccc(C(F)(F)F)c1	none
Nc1nc(NCCCOc2ccccc2)cc(C2CC(N)C2)n1 (stereo not given)	none
COc1ccc(Nc2cc(C(=O)NCCCN(C)C3CCCCC3)c3ccccc3n2)cc1	none
O=c1oc2ccc3ccccc3c2cc1-c1nnc(Nc2ccccc2F)s1	none
CC(C)N(Cc1ccccc1)C(=O)Cn1ncc2c3ccccc3n(Cc3ccccc3)c2c1=O	none
CCCCc1ccc(NC(=O)NC(C)c2n[nH]c(C)n2)cc1 (stereo not given)	none
COc1ccc(C(=O)N(Cc2cocn2)Cc2cocn2)c2ccccc12	none
Cc1ccc(CN2COc3ccc4c(-c5ccccc5)cc(=O)oc4c3C2)cc1	none
O=c1oc2cc(O)ccc2cc1-c1nnc(Nc2ccccc2F)s1	fixLJ activator 23
CCCn1cc(NC(=O)NCc2csc3c2CCCC3)nn1	none
COCC1(C(=O)N2CCC[C@]3(C2)CN(C2CCOCC2)CCC3O)CCC1 (stereo not given in full)	none
O=C(NCc1csc(N2CCCC2)n1)c1onc2ncccc12	none
CSc1cccc(Nc2cc(C(=O)NCCc3ccc(Cl)cc3)c3ccccc3n2)c1	none
Cc1ccc(-n2c(=O)c3c(C)c(C)sc3n(CC(=O)c3ccc(Cl)cc3)c2=O)cc1C	none
CCCN1CCN(C(=O)Cn2ncc3c4ccccc4n(Cc4cccc(Cl)c4)c3c2=O)CC1	fixLJ activator 14
O=C(Nc1ccccc1N1CCOC1=O)N1Cc2cnn(CCO)c2C1	none
O=C(Cc1ccc(-n2cnnn2)cc1)NCCCn1ccnc1	none
CCOC(=O)C1CCN(C(=O)Cn2ncc3c4ccccc4n(Cc4ccccc4)c3c2=O)CC1	none
Cc1cccc(C(C(=O)NCCn2nc(C(F)(F)F)cc2C)N(C)C)c1 (stereo not given)	none
CS(=O)(=O)NCCC(=O)NCc1nc(-c2ccccc2)n[nH]1	none
CC(C(=O)Nc1nccs1)N1CCCN(S(C)(=O)=O)CC1 (stereo not given)	none
O=C(Cn1ncc2c3ccccc3n(Cc3cccc(Cl)c3)c2c1=O)NCCCc1ccccc1	fixLJ activator 19
CCN1CCc2nc3sc(C(=O)c4ccccc4)c(N)c3cc2C1	fixLJ activator 26
O=C(Cc1ccc(F)cc1)N1CCCC(c2nccn2Cc2cscn2)C1 (stereo not given)	none
Cc1cccc(N2CCC(NC(=O)c3cc(C#N)cn3C)CC2)c1	none
O=C(C1CC1)N1CCc2cc(Br)cc(S(=O)(=O)N3CCN(c4cccc(Cl)c4)CC3)c21	none
CCCCN(C)CCCNC(=O)Cn1ncc2c3ccccc3n(Cc3cccc(Cl)c3)c2c1=O	fixLJ activator 6.4
O=C(NCc1cc(-c2ccc(F)cc2)no1)C1CCCCn2nnnc21 (stereo not given)	none
CCOc1ccc(-n2c(=O)c3c(C)c(C)sc3n(CC(=O)N(CC)Cc3ccccc3)c2=O)cc1	none
